Results taken from PubChem BioAssay (NCI).
Compounds without any hit were thinned out: in the full panel of roughly 83,000, 20% have a hit.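 Step 1: grow cells in 96-well plates. Step 2: add test compound at a single concentration. Step 3: incubate 48 h. Step 4: record percent growth.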 Values without a mark were called inactive. Activity calls are given as the source filed them. The calls were made as follows: active = growth percent below 10; inactive = the rest.

How the values were obtained:
Test in all cases: NCI-60 one-dose screen, 48 h (100 = growth as untreated, 0 = no growth, -100 = all killed)
Conditions in all cases: 10 µM unless noted
[1] = test system: HCT-15 colon
[2] = test system: HT29 colon
[3] = test system: SNB-75 CNS
[4] = test system: SNB-19 CNS
[5] = test system: U251 CNS
[6] = test system: PC-3 prostate
[7] = test system: SK-MEL-5 melanoma
[8] = test system: UACC-62 melanoma
[9] = test system: LOX IMVI melanoma
[10] = test system: SK-MEL-28 melanoma
[11] = test system: SK-MEL-2 melanoma
[12] = test system: SN12C renal
[13] = test system: UO-31 renal
[14] = test system: TK-10 renal
[15] = test system: ACHN renal
[16] = test system: CAKI-1 renal
[17] = test system: CCRF-CEM leukemia
[18] = test system: MOLT-4 leukemia
[19] = test system: A498 renal

SMILES	growth [1]	growth [2]	growth [3]	growth [4] [%]	growth [5]	growth [6]	growth [7]	growth [8]	growth [9]	growth [10]	growth [11]	growth [12]	growth [13]	growth [14]	growth [15]	growth [16]	growth [17]	growth [18]	growth [19]
Cc1nn(-c2ccc(Cl)cc2)c(=O)n1CCOc1ccccc1Cl	110%	95.9%	70.6%	115	101%	88.5%	105%	101%	90.1%	96.6%	126%	93.6%	94.9%	108%	78.9%	85.7%	86.4%	97.2%	
O=C(CN1CCOCC1)Nc1ccc(-c2nc3ccccc3s2)cc1	93.7%	103%	100%	101	89.5%	93%	92.7%	100%	99.9%	102%	115%	101%	95%	112%	104%	99.7%	95.5%	99.4%	
COc1cccc(-c2nc3sccn3c2-c2ccnc(NCCNS(=O)(=O)c3ccccc3)n2)c1	42.9%	34%	79.8%	97.3	71.9%	69.2%	28.2%	32.5%	48%	66.4%	77.1%	67.9%	37.7%	83%	44.3%	53.1%	42.6%	43.2%	
O=C(Nc1ccc(Br)c(Cl)c1)c1cc(F)ccc1O	7.56% (active)	0.733% (active)	8.82% (active)	19.4	12.3%	5.07% (active)	-90.3% (active)	-3.96% (active)	-61.4% (active)	-7.64% (active)	-32.6% (active)	5.56% (active)	-1.56% (active)	21.3%	0.577% (active)	-48.8% (active)	6.75% (active)	-23% (active)	
Nc1c(C(=O)Nc2ccccc2)sc2nc3c(cc12)CN(Cc1ccccc1)CC3	73.3%	78.8%	-46.2% (active)	76.1	75%	67.3%	85.6%	70.6%	67%	60.3%	103%	70.3%	49.8%	53.9%	38.1%		98.6%	92.3%	26.5%
O=C(CNC1CCCCC1)Nc1ccc(-c2nc3ccccc3s2)cc1	62.9%	62.3%	67.3%	91	65.1%	79.7%	90.8%	96.2%	73.9%	95.2%	105%	86.7%	56.5%	103%	99.1%	86%	77.3%	54.1%	
O=C1c2ccccc2C(=O)c2c1oc1oc3c(c(=O)c21)c(=O)n(-c1ccccc1)c1ccccc31	66.6%	84.2%	31.8%	27.9	21.1%	34.2%	17.7%	13.2%	43%	39.4%	23.1%	97.7%	49.2%	64.2%	28.5%	69.2%	17.8%	16.1%	
O=C(CCl)NCCNc1nccc(Nc2ccc(S(=O)(=O)Nc3ccccn3)cc2)n1	4.99% (active)	4.37% (active)	32.5%	17.4	-68.1% (active)	36.3%	-41.6% (active)	5.42% (active)	-64.1% (active)	38%	32.8%	13.5%	47.4%	50%	25.6%	10.3%	12.3%	23.8%	
COc1cc(/C=C\c2cc(OC)c(OC)c(OC)c2)cc(N/C=C\C(=O)c2c[nH]c3ccccc23)c1OC	-39% (active)	-77.7% (active)	34%	54.1	58.7%	37.3%	54.2%	3.34% (active)	-73.3% (active)	-90% (active)	46.7%	70.8%	-93% (active)	-43.4% (active)	-100% (active)		-57.3% (active)	-29% (active)	39.3%
O=c1oc2cc(OS(=O)(=O)c3ccccc3)c(Cl)cc2c2c1CCCCCC2	84.6%	67.7%	83.1%	93.3	87.5%	73.9%	77.9%	70.3%	90.1%	91.2%	106%	87.2%	71.5%	111%	88.2%		81%	77.4%	86.1%
O=C(CCCn1c2c(sc3ccccc32)c(=O)n2nnc(-c3ccccc3)c12)NCCc1cnc[nH]1	-62.8% (active)	-100% (active)	-55.1% (active)	27.3	-83.2% (active)	-84.5% (active)	-67.1% (active)	-68.6% (active)	-49.8% (active)	-92% (active)	-90.3% (active)	1.75% (active)	-90.3% (active)	-89.4% (active)		-84% (active)	38.4%	79.4%	27.2%
CCc1cccc(C)c1NC(=O)c1sc2nc3c(cc2c1N)C(=O)CCC3	32.8%	6.1% (active)	-2.83% (active)	67.9	2.81% (active)	23.3%	17%	46.5%	37.9%	42.9%	27.5%	51.5%	50.1%	51.5%		45.8%	9.81% (active)	18%	-9.18% (active)
COc1ccc(C(=O)/C=C/c2ccc(/C=C/c3cc(OC)c(OC)c(OC)c3)cc2)cc1	33.6%	36.2%	59.8%	74.4	36.3%	52.2%	62%	53.7%	24.7%	84.7%	65.1%	56.7%	40.6%		68.1%	74.4%	19.6%	9.62% (active)	80%
COc1ccc(C(=O)/C=C/c2cc(C(=O)c3cc(OC)c(OC)c(OC)c3)ccc2OC)cc1	29.2%	27.7%	66.7%	53.6	52.4%	44.5%	54.4%	33.1%	27.4%	35.1%	60.8%	68.8%	53.7%	107%	41%		5.61% (active)	10.5%	93.1%
COc1cc(NCCCN=C(N)NC(N)=NC(C)C)c2ncccc2c1	89.8%	58.9%	75.3%	77.7	70.8%	45%	27%	90.1%	80.8%	84.4%	16.2%	38.1%	69.1%	107%		94.7%		57.7%	120%
COc1cccc(/C=C/c2c(C(=O)O)cccc2[N+](=O)[O-])c1OC	103%	104%	89.3%	105	95.9%	96.8%	106%	109%	99.2%	109%	102%	103%	87.1%		100%	94.2%	101%	96.1%	88.4%
Nc1c(C(=O)c2ccc(F)cc2)sc2nc3c(cc12)CCCC3	58.4%	66%	85.8%	95.4	79.4%	80.7%	89.2%	75%	75.8%	76.8%	67.7%	82.5%	75.3%		96.6%	84.6%	77.9%	66.6%	56.2%
